Source: PubChem (several laboratories)
ssDAF12 agonist: S. stercoralis DAF-12 activation, primary screen; AID 652126; HEK293 ssDAF-12/GRIP1 lit1-tk-luc reporter, luminescence; % of 3 µM dafachronic acid response; 370,000 compounds, 1% hits; activation, % at 6.8 µM;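 active means activation above the mean over all tested compounds plus 3 SD, cut at about 0.9% in these data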;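 further: 0% = DMSO-only wells and 100% = 3 µM delta7-dafachronic acid wells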
DAX1 inh-1: inhibitors of DAX1 repression of SF-1 activated StAR promoter; HEK293T StAR-luciferase reporter, SF-1/DAX-1 repression relief; inhibition, % at 6.8 µM; 370,000 compounds, 1.1% hits; AID 652010;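 active means inhibition above the mean over all tested compounds plus 3 SD, cut at about 3.6% in these data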;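 further: 0% = DAX-1 cells with DMSO and 100% = cells lacking DAX-1 with DMSO; higher inhibition means more luminescence from relief of DAX-1 repression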
PolyA inh: blocks polyadenylation in yeast reporter cells; S. cerevisiae SKY197-pL101 polyadenylation reporter, beta-gal luminescence; efflux-impaired pdr1/pdr3 knockout yeast; score 100 = 6 SD above DMSO; activity score, % at 12 µM; 300,000 compounds, 0.02% hits;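 active means lowest replicate activity score at least 50, where 100 means six control SD above control mean; inconclusive means lowest score under 50 but half or more replicates reach 50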;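 further: yeast exposed to compound for 9 h at 30 °C; higher score means more reporter readthrough which indicates perturbed polyadenylation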
hcDAF-12 act: H. contortus DAF-12 activation, primary screen | HEK293 hcDAF-12 lit1-tk-luc reporter, luminescence; 0% DMSO, 100% Δ7-dafachronic acid | activation, % at 6.8 µM | AID 652067 | 370,000 compounds, 1.4% hits;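 active means activation above the mean of all tested compounds plus 3 SD, cut at about 5.5% in these data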;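 further: 100% = response to 3 µM Δ7-dafachronic acid high control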
DAX1 inh-2: inhibitors of human orphan nuclear receptor DAX1 (NR0B1); HEK293 Gal4-DAX1 luciferase reporter, luminescence; inhibition, % at 6.75 µM; P51843; 340,000 compounds, 0.99% hits; AID 504766;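 active means inhibition above the mean over all tested compounds plus 3 SD, cut at about 4.2% in these data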;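 further: 0% = DAX1-transfected cells with DMSO and 100% = empty-vector control cells with DMSO; inhibition shows as a rise in luminescence from relieved DAX1 repression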
Target sequence (P51843 207-470 limits assumed): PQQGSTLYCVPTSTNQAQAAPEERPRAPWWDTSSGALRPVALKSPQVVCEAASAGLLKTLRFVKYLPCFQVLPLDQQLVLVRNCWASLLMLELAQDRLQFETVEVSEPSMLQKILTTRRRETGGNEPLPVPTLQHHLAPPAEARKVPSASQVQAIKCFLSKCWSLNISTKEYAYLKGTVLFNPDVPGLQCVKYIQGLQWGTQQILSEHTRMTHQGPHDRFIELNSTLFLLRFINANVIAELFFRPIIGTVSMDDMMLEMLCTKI
hgDAF12 agonist: agonists of H. glycines DAF-12 nuclear receptor. 370,000 compounds, 1.8% hits. HEK293 GAL4-hgDAF12 UAS-luciferase reporter, agonist luminescence; normalized to butyrate control. activation, % at 6.8 µM. AID 687014;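 active means activation above a cutoff set at the mean of all screened compounds plus 3 SD, cut at about 10% in these data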;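 further: 0% = DMSO wells and 100% = sodium butyrate wells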
An asterisk follows results filed as active; ! = repeats disagree. An excerpt weighted towards active compounds, which were near 4.1% of everything screened.

`CCCOc1ccccc1/C=C(\C#N)C(=O)Nc1cccnc1` gave ssDAF12 agonist -1, DAX1 inh-1 0, PolyA inh 0, hcDAF-12 act 0, DAX1 inh-2 5.0* and hgDAF12 agonist 4.
C=CC[C@H](CC(=O)NCCO)C(=O)NCCOC(=O)[C@@H](CC=C)Cc1ccc(F)cc1 was read as ssDAF12 agonist -1, DAX1 inh-1 0, hcDAF-12 act 0, DAX1 inh-2 0 and hgDAF12 agonist -1.
`O=C1NCCN/C1=C\C(=O)c1ccc(Br)cc1` gave ssDAF12 agonist 0, DAX1 inh-1 2, PolyA inh -10, hcDAF-12 act 4 and hgDAF12 agonist 11*.
CCCc1nc2c3ccccc3ccn2c1CC1CCCCC1 was read as ssDAF12 agonist 0, DAX1 inh-1 1, hcDAF-12 act 6.2* and hgDAF12 agonist 6.
Screening Cc1noc(C)c1S(=O)(=O)N1CCCc2nc(-c3ccccc3)ccc21 returned ssDAF12 agonist -1, DAX1 inh-1 -2, hcDAF-12 act -1 and hgDAF12 agonist -2.
`C[C@@H]1CN([C@@H](C)CO)C(=O)c2cc(Br)cnc2O[C@H]1CN(C)C(=O)CN1CCOCC1` gave ssDAF12 agonist 0, DAX1 inh-1 0, hcDAF-12 act 3, DAX1 inh-2 1 and hgDAF12 agonist 0.
For CCCOC(=O)c1ccc(NC(=O)CC(C)(C)C)cc1 the results were ssDAF12 agonist 0, DAX1 inh-1 3.8*, PolyA inh -3, hcDAF-12 act 4, DAX1 inh-2 2 and hgDAF12 agonist 13*.
Cc1ccc(C(=O)NC(Cc2c[nH]c3ccccc23)C(=O)O)o1 (stereo not drawn) was read as ssDAF12 agonist 0, DAX1 inh-1 1, PolyA inh 5, hcDAF-12 act 6.1*, DAX1 inh-2 1 and hgDAF12 agonist 0.
Screening Cc1sc(CO)c(Sc2ccccc2)c1C(=O)O returned ssDAF12 agonist 0, DAX1 inh-1 0, PolyA inh -9, hcDAF-12 act 6.0* and hgDAF12 agonist -1.
For O=C(NNc1nc2ccccc2s1)Nc1ccc(F)cc1 the results were ssDAF12 agonist 0, DAX1 inh-1 1, PolyA inh 12, hcDAF-12 act 5, DAX1 inh-2 6.0* and hgDAF12 agonist 10.
`Cc1onc(C(=O)N2CCN(C(c3ccccc3)c3ccccc3)CC2)c1Br` gave ssDAF12 agonist -1, hcDAF-12 act 3 and hgDAF12 agonist 2.
For Cc1nn(-c2ccccc2Cl)c(Cl)c1/C=N/Nc1cccc(C(=O)O)c1 the results were ssDAF12 agonist 0, DAX1 inh-1 4.0*, PolyA inh -3, hcDAF-12 act 4, DAX1 inh-2 -4 and hgDAF12 agonist 10.
Screening C/C(=N\NC(=O)c1ccccc1N)c1ccc(NC(=O)Cc2ccccc2)cc1 returned ssDAF12 agonist 1, DAX1 inh-1 2, PolyA inh -5, hcDAF-12 act 3, DAX1 inh-2 6.9* and hgDAF12 agonist 8.
For Cc1cccc(C(=O)NNC2=C(C(=O)C(F)(F)F)CCC2)c1O the results were ssDAF12 agonist 0, DAX1 inh-1 1, PolyA inh 7, hcDAF-12 act 3, DAX1 inh-2 1 and hgDAF12 agonist 12*.
For COC1C(O)C(O)C(O)C(O)C1O (stereo not drawn) the results were ssDAF12 agonist -1, DAX1 inh-1 0, hcDAF-12 act 0, DAX1 inh-2 4.9* and hgDAF12 agonist 0.
Screening CC(C)(C)c1ccc(-c2nnc(SCC(=O)Nc3cccc4ccccc34)n2Cc2ccco2)cc1 returned ssDAF12 agonist -2, DAX1 inh-1 0, hcDAF-12 act -3 and hgDAF12 agonist 0.
COC(=O)[C@]12C[C@H](CC(=O)N3CCC(c4ccccc4)CC3)C(=O)N(CCC3=CCCCC3)C1=C[C@H](C1CCCC1)O[C@@H]2C was read as ssDAF12 agonist -1, DAX1 inh-1 -1, hcDAF-12 act 0 and hgDAF12 agonist -1.
CCOC(=O)c1sc(NC(=O)c2cncc(Br)c2)nc1C was read as ssDAF12 agonist -1, DAX1 inh-1 0, PolyA inh 4, hcDAF-12 act -1 and hgDAF12 agonist 2.
Nn1c(SCC(=O)NC2CCCC2)nnc1C(F)(F)F was read as ssDAF12 agonist 0, DAX1 inh-1 -1, hcDAF-12 act -1, DAX1 inh-2 5.3* and hgDAF12 agonist -1.
Screening CCOc1ccc(Cn2nnc(C(=O)NCCc3ccccc3)c2N)cc1 returned ssDAF12 agonist -1, DAX1 inh-1 1, PolyA inh -3, hcDAF-12 act -2, DAX1 inh-2 4.4* and hgDAF12 agonist 7.
Screening O=C(c1cc([N+](=O)[O-])[nH]n1)N1CCSCC1 returned ssDAF12 agonist -2, DAX1 inh-1 2, PolyA inh 9, hcDAF-12 act 0, DAX1 inh-2 5.4* and hgDAF12 agonist 1.
For Cc1ccccc1NC(=O)c1nnn(-c2ccc3c(c2)OCCO3)c1N the results were ssDAF12 agonist -1, DAX1 inh-1 1, PolyA inh -25, hcDAF-12 act 1, DAX1 inh-2 1 and hgDAF12 agonist 10.
`CN(C(=O)c1ccc(Br)o1)C1(C)CCS(=O)(=O)C1` (stereo not drawn) gave ssDAF12 agonist -1, DAX1 inh-1 -1, PolyA inh 16, hcDAF-12 act -1, DAX1 inh-2 0 and hgDAF12 agonist -1.
Screening CCCC1CCC2(CC1)CCC2OC(=S)Nc1ccccc1OC (stereo not drawn) returned ssDAF12 agonist -2, hcDAF-12 act -2 and hgDAF12 agonist 0.
`CCc1ccc(Nc2ncc3c(n2)CC(C)CC3=O)cc1` (stereo not drawn) gave ssDAF12 agonist 0, DAX1 inh-1 3.8*, PolyA inh -28, hcDAF-12 act 1, DAX1 inh-2 1 and hgDAF12 agonist 10.
Screening COc1ccc(CC(=O)NCC2CCCN(Cc3ccc(F)cc3F)C2)cc1 (stereo not drawn) returned ssDAF12 agonist 0, DAX1 inh-1 1, PolyA inh -20, hcDAF-12 act 5, DAX1 inh-2 -1 and hgDAF12 agonist 12*.
For O=C1CCCCC1Nc1ccc2ccccc2c1 (stereo not drawn) the results were ssDAF12 agonist -1, DAX1 inh-1 0, hcDAF-12 act 1, DAX1 inh-2 0 and hgDAF12 agonist 3.
